Data as given in PubChem BioAssay (NCI).
The panel holds about 83,000 compounds, 20% with a hit somewhere; the sample as a whole holds those more often.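 Results are percent growth after 48 hours of single-concentration exposure. 100 means growth as in untreated cells, lower positive values show inhibition; negative values down to -100 show cell death.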 Unmarked numbers belong to inactive results. Active and inactive are the calls of the source. How the source made its calls: active means growth percent below 10; inactive means the rest.

What was measured:
Assay in all cases: NCI-60 one-dose screen, 48 h (100 = growth as untreated, 0 = no growth, -100 = all killed)
Conditions in all cases: 10 µM unless noted
NCI-H226 lung = system: NCI-H226 lung
NCI-H322M lung = system: NCI-H322M lung
HOP-62 NSCLC = system: HOP-62 NSCLC
NCI-H460 lung = system: NCI-H460 lung
HOP-92 NSCLC = system: HOP-92 NSCLC
NCI-H522 lung = system: NCI-H522 lung
A549/ATCC NSCLC = system: A549/ATCC NSCLC
786-0 renal = system: 786-0 renal
COLO 205 colon = system: COLO 205 colon
DU-145 prostate = system: DU-145 prostate
K-562 leukemia = system: K-562 leukemia
MALME-3M melanoma = system: MALME-3M melanoma
MDA-MB-231 breast = system: MDA-MB-231 breast
RXF 393 renal = system: RXF 393 renal
SF-268 CNS = system: SF-268 CNS
SF-295 CNS = system: SF-295 CNS
SF-539 CNS = system: SF-539 CNS
UACC-257 melanoma = system: UACC-257 melanoma
M14 melanoma = system: M14 melanoma

Structure (SMILES) | growth (NCI-H226 lung) | growth (NCI-H322M lung) | growth (HOP-62 NSCLC) | growth (NCI-H460 lung) | growth (HOP-92 NSCLC) | growth (NCI-H522 lung) | growth (A549/ATCC NSCLC) | growth (786-0 renal) | growth (COLO 205 colon) | growth (DU-145 prostate) [%] | growth (K-562 leukemia) | growth (MALME-3M melanoma) | growth (MDA-MB-231 breast) | growth (RXF 393 renal) | growth (SF-268 CNS) | growth (SF-295 CNS) | growth (SF-539 CNS) | growth (UACC-257 melanoma) | growth (M14 melanoma)
Cc1nn(-c2ccc([N+](=O)[O-])cc2)c2ncnc(NCCc3ccccc3)c12 | 97.8% | 116% | 102% | 91.6% | 91.3% | 107% | 99.8% | 105% | 104% | 110 | 76.8% | 121% | 102% | 102% | 94.7% | 111% | 99.5% | 106% | –
CC(C)C1=CC2=C(C=O)C[C@@H]3[C@](C)(CCC[C@@]3(C)C(=O)OCC#CCN3CCCC3)[C@H]2CC1 | 75.7% | 96.2% | 84.9% | 76.8% | 45.9% | 59.9% | 67.4% | 75.2% | 86.5% | 96.3 | 30.8% | 81.8% | 89.3% | 72.6% | 86.9% | 79.7% | 63.9% | 86.6% | 75.9%
COc1cc(/C(C#N)=C/c2ccc3c(c2OC)OCO3)cc2c1OCO2 | 89.9% | 35.2% | 31.2% | 9.09% (active) | 61.2% | -19.1% (active) | 27.9% | 33.7% | -3.05% (active) | 11.2 | 20.9% | 37.1% | 29.7% | -14.3% (active) | 47.1% | 6% (active) | 4.21% (active) | 62.2% | -3.69% (active)
O=C(CSc1nc2ccccc2[nH]1)Nc1ccc(-c2nc3ccccc3s2)c(Cl)c1 | 40.3% | 64.9% | 10.2% | -4.98% (active) | -11.9% (active) | -9.43% (active) | -33.7% (active) | -72.9% (active) | 19.5% | – | 20.4% | 2.26% (active) | -36.8% (active) | 21.8% | – | 3.63% (active) | -88.6% (active) | 16% | -58.1% (active)
O=Nc1c(-c2cccc([N+](=O)[O-])c2)nc2ncccn12 | 102% | 120% | 100% | 101% | 87.4% | 67.1% | 97.7% | 93.9% | 65.1% | 73.5 | 10.5% | 85.2% | 111% | -3.85% (active) | 92.2% | 107% | 91% | 79.3% | 76.9%
N=c1ccc2nc3ccc(N)cc3sc-2c1 | 87.8% | 51.6% | 15% | 43.6% | 40.6% | 12.8% | 7.01% (active) | 59.1% | 0.589% (active) | 89.4 | 26.6% | 31.8% | 17% | 73.5% | 39.7% | 35.5% | 2.29% (active) | 2.21% (active) | 13.8%
Cc1ccc(S(=O)(=O)c2nc(-c3ccccc3)oc2S(C)(=O)=O)cc1 | 90.5% | 106% | 80.7% | 80% | -27.4% (active) | -84.4% (active) | 85.6% | -16.5% (active) | -76.6% (active) | 30.4 | 2.49% (active) | -77.8% (active) | 13.6% | 10.4% | 68.6% | 89.4% | -23.1% (active) | 74.8% | 17.8%
CC(=O)Nc1ccc(/C=C/C(=O)c2ccccc2)cc1 | 102% | 120% | 97.1% | 105% | 74.7% | 68.1% | 92.6% | 98.5% | 112% | 86.6 | 36.7% | 120% | 104% | 68.2% | 89.1% | 106% | 96.6% | 89.3% | 97.7%
CCOC(=O)/C(C#N)=C1/C(=O)Nc2ccccc21 | 116% | 127% | 104% | 120% | 110% | 183% | 112% | 124% | 118% | 123 | 132% | 108% | 116% | 117% | 122% | 113% | 99.7% | 123% | 94.6%
Cc1ccc(S(=O)(=O)NC(=O)n2cc(-c3ccncc3)c(-c3ccc(Cl)c(O)c3)n2)cc1 | 98.6% | 111% | 116% | 111% | 99% | 91.3% | 99.6% | 95.4% | 113% | 132 | 98.9% | 65% | 89.8% | 114% | 117% | 109% | 92.1% | 99.4% | 51.2%
Cc1ccc(S(=O)(=O)NCCCNc2cc(-c3cn(C(C)(C)C)nc3-c3cccc(O)c3)ccn2)cc1 | 54.6% | 87.9% | 85.1% | 29.9% | 71% | 53% | 59.6% | 56.6% | 8.53% (active) | 76.1 | 11.8% | 61.9% | 62.5% | 60.2% | 54.8% | 51.7% | 49.7% | 72% | 56.8%
CCCCCCCCCCCCCCCCCCNC(=O)[C@H]1CSC(c2cccs2)N1 (stereo partly specified) | -77.5% (active) | 0.224% (active) | -90.3% (active) | -78.4% (active) | 46.3% | 38.6% | 8.15% (active) | 3.69% (active) | 80.6% | 53.3 | -27.7% (active) | -78.4% (active) | -93.5% (active) | -90.9% (active) | -65.7% (active) | 66.5% | -49.6% (active) | -17.7% (active) | -84.8% (active)
Cc1c(C(N)=O)sc2c1c(=O)n(Cc1ccccc1)c1nnc(Nc3ccccc3)n21 | 106% | 105% | 89.1% | 119% | 101% | 87.1% | 94.4% | 105% | – | 89.3 | – | 110% | 105% | 113% | 101% | 104% | 100% | 92.3% | 101%
CCCCCCCCN(CCCCCCCC)CCCCCCNc1cc(OC)cc2cccnc12 | 100% | 88.5% | 96.7% | 92.8% | 62.6% | 92.1% | 105% | 93.7% | – | 27.4 | 80.1% | 61.7% | 52% | 108% | 83.4% | 109% | 111% | 18.2% | -1.6% (active)
N/C(=N\C(N)=N\c1nc2ccccc2s1)c1ccncc1 | 76.1% | 96% | 60.7% | 94% | 65.2% | 2.64% (active) | 89.3% | 73.9% | 64.3% | 91.1 | 13.1% | 81.5% | 55.7% | 65.7% | 7.14% (active) | 74.1% | 68.2% | 95.3% | 49.5%
O=C(c1ccccc1)C1OC1c1ccc([N+](=O)[O-])cc1 (stereo unspecified) | 67.7% | 106% | 86.4% | – | – | 31.4% | 85.6% | 83.3% | 112% | 67.9 | 32.6% | 83.6% | 78.4% | 77.8% | 79.2% | 97% | 96.5% | 68.1% | 48.2%
